This passage reports outcome, Potency and activation results from PubChem BioAssay (NCATS).

The target in assay [1] is Rap guanine nucleotide exchange factor 3 (Homo sapiens) (UniProt O95398). The experiment in a line: Confirmatory qHTS for agonist of cAMP-regulated guanine nucleotide exchange factor 3 (EPAC1) (AID 1645881).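 Note: EPAC1 catalysed release of BODIPY-GDP from Rap1B seen as fluorescence loss; 100% = effect of cAMP agonist control; nearly all actives have a fitted effect of over 75% in size.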 On the technique in general: In qHTS, concentration-response curves come from the screen itself.
Assay [2] addresses Rap guanine nucleotide exchange factor 4 (Homo sapiens) (UniProt Q8WZA2). The experiment in a line: Confirmatory qHTS for agonist of cAMP-regulated guanine nucleotide exchange factor 4 (EPAC2) (AID 1645884).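 Note: nucleotide exchange releases bodipy-GDP from Rap1 and this lowers its fluorescence; % is set by controls: 0 for no effect and ±100 for the full control effect; nearly all actives have a fitted effect of over 65% in size.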
Assay [3] concerns the target Muscarinic acetylcholine receptor M1 (Rattus norvegicus) (UniProt P08482). The experiment in a line: qHTS Assay for Antagonists of Acetylcholine Muscarinic M1 Receptor: Measurement of IP-One Response (AID 944). Note: nearly all actives have a fitted effect of over 75% in size. Note: potency is the fitted concentration of half-maximal effect. In outline:
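CHO cells expressing rat M1 receptor, recovered overnight, were pre-incubated 10 min with compound, then stimulated 30 min with carbachol at EC80 (200 nM) in LiCl-containing buffer, pH 7.4. IP1 accumulation was read by HTRF (620/665 nm).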

Assay [4] concerns the target Pyruvate kinase PKM (Homo sapiens) (UniProt P14618). The experiment in a line: qHTS Assay for Activators of Human Muscle Pyruvate Kinase (AID 954; active = well fitted curve in the direction sought with a large enough effect, not every such curve was filed as active;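 note: 0% = uninhibited enzyme and -100% = no enzyme or full thiadiazolimine inhibition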). In outline:
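Luminescence from a luciferase ATP-detection/stop reagent reported PKM2 activity. Reactions contained 0.1 nM purified human enzyme, 0.5 mM PEP, 0.1 mM ADP and 7 mM MgCl2 at pH 7.2, run 1 h at RT.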

The target of assay [5] is Alpha-galactosidase A (Homo sapiens) (UniProt P06280). The experiment in a line: Counterscreen for Glucocerebrosidase Inhibitors: qHTS Assay for Human alpha-Galactosidase at pH 4.5 (AID 992). Note: 0% is about no effect. In short, it runs like this:
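Enzyme at 2 nM final was combined with compound (0.7 nM to 77 uM) and 80 uM 4-methylumbelliferyl alpha-D-galactopyranoside in 50 mM citric acid, 0.005% Tween-20, pH 4.5. After 20 min at room temperature, fluorescence was read (Ex 365/Em 440 nm); AC50 came from Hill fits.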
A general note: A counterscreen serves to expose hits that act by an unwanted route or on another target.

For assay [6], the target named is alpha-glucosidase (Oryza sativa, rice) (UniProt Q653V4). The experiment in a line: Counterscreen for Glucocerebrosidase Inhibitors: qHTS Assay for Rice alpha-Glucosidase at pH 5.0 (AID 997).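 Note: 0% = full activity with enzyme and -100% = basal without enzyme.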 In outline: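 Rice alpha-glucosidase (4 nM final) with 400 uM 4-methylumbelliferyl-alpha-D-glucopyranoside in citrate buffer pH 5.0, 20 min at room temperature, stopped at pH 10; fluorescence 365/440 nm, compounds 0.7 nM–77 uM, AC50 from Hill fits.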

Assay [7] in a line: qHTS Assay for Identification of Small Molecule Agonists for Thrombopoietin (TPO) Signaling Pathway (AID 917). Note: potency is the fitted concentration of half-maximal effect. In short, it runs like this: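 We measured Glycoprotein IIb promoter–luciferase output in IL-3-starved Ba/F3 murine cells expressing the human TPO receptor after 24 hrs at 37 C with compounds and 26 pM TPO.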
In assay [8] the target is Muscarinic acetylcholine receptor M1 (Rattus norvegicus) (UniProt P08482). The assay can be described thus: qHTS Assay for Antagonists of Acetylcholine Muscarinic M1 Receptor: Kinetic Measurement of Intracellular Calcium Response (AID 943). Note: nearly all actives have a fitted effect of over 75% in size. Note: potency is the fitted concentration of half-maximal effect. In short, it runs like this: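 CHO cells stably expressing rat M1 were loaded with no-wash Fluo-4 dye for 1 h at 37C, pre-incubated 10 min with compound, then challenged with EC80 carbachol (100 nM final); kinetic calcium read 4 min, peak/basal ratio.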

Assay [9] is described as follows: Counterscreen for APE1 Inhibitors: Fluorescent Dye Displacement Validation Assay (AID 1707).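 Note: plate controls were ThO with dsDNA and no compound for no effect and ThO without dsDNA for full effect.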 In short, it runs like this: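 Thiazole Orange displacement from dsDNA: 250 nM ThO with 50 nM TAMRA-labelled abasic-site (tetrahydrofuran) duplex in 50 mM Tris-HCl pH7.5, 50mM NaCl, 2 mM MgCl2, 0.01% Tween-20. Loss of endpoint fluorescence (ex 480 nm, em 540 nm) flags DNA binders.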

Assay [10] deals with ATP-dependent DNA helicase Q1 (Homo sapiens) (UniProt P46063). The experiment in a line: qHTS Validation Assay for Inhibitors of RecQ-Like Dna Helicase 1 (RECQ1) (AID 2353).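 Note: plate controls were DMSO vehicle for no effect and enzyme-free control for full effect.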 In short, it runs like this: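 50 nM RECQ1T1 preincubated 15 min with compound in Tris pH 8.0 buffer with MgCl2, DTT, Tween-20 and 2.5 ug/ml poly(dI-dC); started with 200 nM TAMRA/BHQ-2 forked duplex and 2 mM ATP. Unwinding read as fluorescence (525/598 nm), two reads 2 h apart.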

The target in assay [11] is Transient receptor potential cation channel subfamily V member 1 (Homo sapiens) (UniProt Q8NER1). The experiment in a line: HTS Assay for Compounds that Act as Enhancers of the Vanilloid Receptor 1 (AID 488979). Note: 0% is about no effect. In outline:
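Calcium influx kinetics via Fluo-8 (480/520 nm) in TRPV1-expressing cells, 2000/well cultured overnight at 35.5C. Compound-alone read 3 min (agonist phase), followed by EC20 capsaicin challenge for 2 min (enhancer phase).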

The target of assay [12] is Thyrotropin receptor (Homo sapiens) (UniProt P16473). The assay can be described thus: qHTS Assay for Antagonists of the Thyroid Stimulating Hormone Receptor (AID 488980). Note: series mostly up to about 58 µM; 0% is about no effect. In outline: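 Cells expressing human TSHR (HEK293) are dispensed in HBSS/HEPES containing 70 uM RO 20-1724, compound is added, then TSH at EC80 (4 nM final). Antibody in lysis buffer follows, 30 minutes at room temperature before HTRF detection.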

The target of assay [13] is Thyrotropin-releasing hormone receptor (Homo sapiens) (UniProt P34981). The experiment in a line: qHTS for Small Molecule Agonists and Allosteric Enhancers of Human TRH Receptor: Validation Screen for Agonists (AID 493127;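 active = calcium activation more than 3 SD above the typical response in the agonist read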;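 note: intracellular calcium rise by fluo-8 fluorescence before TRH EC20 addition; 0% is about no effect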). To be noted: TRH receptor agonist cell assay; at 2 µM; active compounds read high. In outline:
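TRHR-expressing cells were plated overnight in serum-containing medium, then loaded with fluo-8 calcium dye at room temperature for 30 min–1.5 h. After a 10 s baseline, compound was pin-transferred and calcium fluorescence (ex 480/em 530) read kinetically for agonist response.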

For assay [14], the target named is Galactokinase (Homo sapiens) (UniProt P51570). The experiment in a line: qHTS Validation Assay for Inhibitors of Human Galactokinase (GALK) (AID 493189). Note: 0% is about no effect. In short, it runs like this:
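Compounds were pin-transferred into ATP buffer, then GALK-galactose mix was added (final 5 nM enzyme, 100 uM galactose, 35 uM ATP). After 1 h at room temperature, remaining ATP was measured luminescently.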

Assay [15] in a line: Validation screen for small molecules that induce DNA re-replication in SW480 colon adenocarcinoma cells (AID 504364). Note: 0% is about no effect. In short, it runs like this: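 SW480 cells seeded at 250 per well were exposed to compound or DMSO for 48 hr at 37 C, 5% CO2, then stained with Hoechst for 40 min. DNA content per nucleus was imaged (405 nm ex, 500-530 nm em).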
Assay [16] has as its target Rap guanine nucleotide exchange factor 4 (Homo sapiens) (UniProt Q8WZA2). The experiment in a line: Confirmatory qHTS for antagonist of cAMP-regulated guanine nucleotide exchange factor 4 (EPAC2) (AID 1645885). Note: potency is the fitted concentration of half-maximal effect; nearly all actives have a fitted effect of over 25% in size.
Assay [17] in a line: Confirmation and Secondary Assay for Modulators of Hemoglobin Beta Chain Splicing at IVS2 654 locus (AID 910).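 Note: HeLa cells stably carrying EGFP split by mutant beta-globin IVS2-654 intron; per-well total GFP intensity by laser scanning cytometry after 2-day treatment; % of control where 0% means no effect.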 In short, it runs like this: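 Readout: per-well total peak green fluorescence (488 nm ex, 500–520 nm em) from objects 5–250 µm, reflecting correct splicing of an EGFP-654 reporter. Compounds were applied for 2 days at 37 °C to overnight-plated HeLa EGFP-654 cells; controls were DMSO and 500 nM IVS2-654 PNA.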

A short description of assay [18]: Confirmation and Secondary Assay for Modulators of Hemoglobin Beta Chain Splicing at IVS2 705 locus (AID 930).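 Note: HeLa cells stably expressing the EGFP-705 splicing reporter; GFP fluorescence per well restored by corrected splicing of the IVS2-705 intron in EGFP; series mostly up to about 46 µM; % of control where 0% means no effect.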 In outline:
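Fluorescence gain (488 nm laser, 500-520 nm PMT) reflects restored correct splicing of a mutant IVS2-705 intron inside EGFP in stably transfected HeLa cells after 2-day compound treatment.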

Assay [19] has as its target Glutathione peroxidase 1 (Homo sapiens) (UniProt P07203). The assay can be described thus: Primary qHTS Assay for Inhibitors of Recombinant Selenoprotein Glutathione Peroxidase 1 (GPX1) (AID 1845191). Note: nearly all actives have a fitted effect of over 65% in size. In short, it runs like this: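 10 nM GPX1 + cpd, 30 min RT; start w/ 1 mM GSH, 0.5 mM cumene hydroperoxide, 0.5 mM NADPH, 100 nM GR, 0.01% BSA; buffer 50 mM Tris-HCl pH 7.5, 2 mM EDTA, 150 mM NaCl; Fl 340/450, 0 & 15 min.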

The structures appear in SMILES notation. A number with no mark means an inactive call. Results filed as inconclusive are left out. Active and inactive are the calls of the source. Unless noted, calls come from the whole dose curve; as a rule, active = well fitted curve in the direction sought with a large enough effect; inconclusive = small, poorly fitted or top-dose-only effect, or another doubt; inactive = no such curve, though single readings can be large; an effect the other way counts as inactive or inconclusive.

Pyruvate kinase PKM (Homo sapiens), sequence (P14618 whole entry, looked up): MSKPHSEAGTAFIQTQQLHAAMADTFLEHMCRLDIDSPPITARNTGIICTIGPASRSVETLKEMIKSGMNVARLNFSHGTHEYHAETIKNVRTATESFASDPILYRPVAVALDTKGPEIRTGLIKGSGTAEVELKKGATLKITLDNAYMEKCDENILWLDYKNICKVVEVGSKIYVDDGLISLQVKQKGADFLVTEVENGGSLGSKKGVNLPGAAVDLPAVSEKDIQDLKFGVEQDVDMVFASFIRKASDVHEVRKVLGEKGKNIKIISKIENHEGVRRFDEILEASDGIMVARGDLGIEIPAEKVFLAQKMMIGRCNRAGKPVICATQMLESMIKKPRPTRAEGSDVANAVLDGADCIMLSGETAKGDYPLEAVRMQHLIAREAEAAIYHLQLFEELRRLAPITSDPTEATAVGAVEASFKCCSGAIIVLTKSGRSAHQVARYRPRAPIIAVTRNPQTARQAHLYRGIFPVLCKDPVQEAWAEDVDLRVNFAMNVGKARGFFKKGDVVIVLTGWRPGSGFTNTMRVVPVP
Muscarinic acetylcholine receptor M1 (Rattus norvegicus), sequence (P08482 whole entry, looked up): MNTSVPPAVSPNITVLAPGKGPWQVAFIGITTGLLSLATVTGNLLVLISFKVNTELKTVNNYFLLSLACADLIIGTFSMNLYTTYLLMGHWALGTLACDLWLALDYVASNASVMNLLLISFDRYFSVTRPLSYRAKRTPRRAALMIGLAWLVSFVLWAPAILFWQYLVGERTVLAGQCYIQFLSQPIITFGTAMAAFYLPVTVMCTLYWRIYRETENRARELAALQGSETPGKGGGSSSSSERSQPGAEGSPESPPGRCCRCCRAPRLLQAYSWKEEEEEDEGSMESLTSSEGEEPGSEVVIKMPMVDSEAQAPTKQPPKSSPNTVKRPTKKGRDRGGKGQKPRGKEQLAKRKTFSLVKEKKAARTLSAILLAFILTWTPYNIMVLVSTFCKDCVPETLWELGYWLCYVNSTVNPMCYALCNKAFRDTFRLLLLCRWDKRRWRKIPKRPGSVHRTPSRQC
Glutathione peroxidase 1 (Homo sapiens), sequence (P07203 whole entry, looked up): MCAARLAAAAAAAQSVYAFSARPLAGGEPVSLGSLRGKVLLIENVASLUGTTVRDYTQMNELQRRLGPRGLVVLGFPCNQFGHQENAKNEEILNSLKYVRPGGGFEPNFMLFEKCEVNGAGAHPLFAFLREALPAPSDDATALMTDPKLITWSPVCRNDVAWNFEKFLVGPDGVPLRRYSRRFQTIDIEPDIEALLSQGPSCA
Alpha-galactosidase A (Homo sapiens), sequence (P06280 whole entry, looked up): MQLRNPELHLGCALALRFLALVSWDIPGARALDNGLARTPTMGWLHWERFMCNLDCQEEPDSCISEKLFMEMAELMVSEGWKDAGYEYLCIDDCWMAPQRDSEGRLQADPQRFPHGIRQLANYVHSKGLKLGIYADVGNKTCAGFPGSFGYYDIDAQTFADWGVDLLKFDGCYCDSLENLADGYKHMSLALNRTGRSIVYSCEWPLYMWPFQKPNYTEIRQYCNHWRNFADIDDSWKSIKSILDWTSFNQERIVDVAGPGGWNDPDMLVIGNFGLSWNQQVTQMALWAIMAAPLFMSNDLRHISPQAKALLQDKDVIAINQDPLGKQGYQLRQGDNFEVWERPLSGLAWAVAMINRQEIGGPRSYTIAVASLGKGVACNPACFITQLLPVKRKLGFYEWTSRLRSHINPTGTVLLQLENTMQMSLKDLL
Rap guanine nucleotide exchange factor 4 (Homo sapiens), sequence (Q8WZA2 whole entry, looked up): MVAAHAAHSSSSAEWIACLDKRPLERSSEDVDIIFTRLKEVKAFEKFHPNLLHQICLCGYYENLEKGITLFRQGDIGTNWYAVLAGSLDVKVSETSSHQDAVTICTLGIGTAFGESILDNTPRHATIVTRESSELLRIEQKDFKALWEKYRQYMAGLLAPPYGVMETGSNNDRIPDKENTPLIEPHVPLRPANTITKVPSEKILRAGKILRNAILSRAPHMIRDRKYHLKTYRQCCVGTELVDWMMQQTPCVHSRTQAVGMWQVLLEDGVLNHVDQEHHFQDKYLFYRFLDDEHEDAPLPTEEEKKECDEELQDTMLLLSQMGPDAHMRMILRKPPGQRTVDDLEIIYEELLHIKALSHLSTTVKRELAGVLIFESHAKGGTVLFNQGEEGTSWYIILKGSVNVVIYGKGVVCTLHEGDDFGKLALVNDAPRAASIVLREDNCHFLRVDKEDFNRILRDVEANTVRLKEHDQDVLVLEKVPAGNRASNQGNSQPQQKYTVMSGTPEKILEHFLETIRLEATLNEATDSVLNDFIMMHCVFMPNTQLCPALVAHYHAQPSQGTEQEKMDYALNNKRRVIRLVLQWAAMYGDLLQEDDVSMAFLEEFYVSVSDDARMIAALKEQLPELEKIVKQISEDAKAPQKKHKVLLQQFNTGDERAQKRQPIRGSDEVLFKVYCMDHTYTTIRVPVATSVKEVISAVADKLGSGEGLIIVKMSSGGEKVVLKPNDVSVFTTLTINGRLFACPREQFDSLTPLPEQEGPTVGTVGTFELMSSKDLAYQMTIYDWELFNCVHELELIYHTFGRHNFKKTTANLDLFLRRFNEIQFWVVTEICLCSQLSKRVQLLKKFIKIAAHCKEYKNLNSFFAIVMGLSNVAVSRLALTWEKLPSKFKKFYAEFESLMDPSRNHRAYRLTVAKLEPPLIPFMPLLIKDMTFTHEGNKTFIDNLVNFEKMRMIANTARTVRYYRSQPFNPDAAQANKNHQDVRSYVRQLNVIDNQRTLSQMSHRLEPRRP
ATP-dependent DNA helicase Q1 (Homo sapiens), sequence (P46063 whole entry, looked up): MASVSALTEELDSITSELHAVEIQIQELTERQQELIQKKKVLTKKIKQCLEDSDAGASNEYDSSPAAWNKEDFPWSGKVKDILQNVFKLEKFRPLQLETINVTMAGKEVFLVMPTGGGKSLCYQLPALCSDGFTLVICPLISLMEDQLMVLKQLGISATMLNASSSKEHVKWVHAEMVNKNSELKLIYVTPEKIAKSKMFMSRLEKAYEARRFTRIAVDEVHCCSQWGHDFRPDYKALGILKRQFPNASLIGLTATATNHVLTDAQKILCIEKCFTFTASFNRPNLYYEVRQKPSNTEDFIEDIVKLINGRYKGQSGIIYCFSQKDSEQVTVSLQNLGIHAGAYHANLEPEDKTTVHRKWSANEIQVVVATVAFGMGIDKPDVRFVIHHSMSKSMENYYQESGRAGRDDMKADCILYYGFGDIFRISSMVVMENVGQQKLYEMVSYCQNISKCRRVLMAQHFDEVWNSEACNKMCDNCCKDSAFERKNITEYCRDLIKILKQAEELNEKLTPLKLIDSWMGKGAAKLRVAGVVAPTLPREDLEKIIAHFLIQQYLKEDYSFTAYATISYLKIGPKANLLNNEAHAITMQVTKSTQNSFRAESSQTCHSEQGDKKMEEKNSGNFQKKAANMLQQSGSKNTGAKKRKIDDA
Thyrotropin receptor (Homo sapiens), sequence (P16473 whole entry, looked up): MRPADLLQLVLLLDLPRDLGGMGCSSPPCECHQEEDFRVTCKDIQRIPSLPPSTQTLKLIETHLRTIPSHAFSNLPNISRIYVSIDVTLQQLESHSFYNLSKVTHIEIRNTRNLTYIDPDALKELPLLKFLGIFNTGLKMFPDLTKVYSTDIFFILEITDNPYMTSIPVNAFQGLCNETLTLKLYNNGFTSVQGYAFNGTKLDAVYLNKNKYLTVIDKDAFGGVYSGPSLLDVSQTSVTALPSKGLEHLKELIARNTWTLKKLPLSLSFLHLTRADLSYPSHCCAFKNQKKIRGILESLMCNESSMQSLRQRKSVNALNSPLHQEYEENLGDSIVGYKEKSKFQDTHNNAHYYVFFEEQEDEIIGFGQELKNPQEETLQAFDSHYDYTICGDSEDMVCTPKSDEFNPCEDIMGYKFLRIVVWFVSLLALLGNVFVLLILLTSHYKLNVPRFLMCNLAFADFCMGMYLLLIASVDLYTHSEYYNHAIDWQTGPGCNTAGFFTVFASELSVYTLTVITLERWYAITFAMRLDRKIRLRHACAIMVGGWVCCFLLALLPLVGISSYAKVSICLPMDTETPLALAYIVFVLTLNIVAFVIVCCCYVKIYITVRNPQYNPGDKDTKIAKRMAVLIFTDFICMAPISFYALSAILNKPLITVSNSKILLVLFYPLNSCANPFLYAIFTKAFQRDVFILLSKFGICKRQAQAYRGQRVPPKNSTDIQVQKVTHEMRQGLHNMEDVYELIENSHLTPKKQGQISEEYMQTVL
Thyrotropin-releasing hormone receptor (Homo sapiens), sequence (P34981 whole entry, looked up): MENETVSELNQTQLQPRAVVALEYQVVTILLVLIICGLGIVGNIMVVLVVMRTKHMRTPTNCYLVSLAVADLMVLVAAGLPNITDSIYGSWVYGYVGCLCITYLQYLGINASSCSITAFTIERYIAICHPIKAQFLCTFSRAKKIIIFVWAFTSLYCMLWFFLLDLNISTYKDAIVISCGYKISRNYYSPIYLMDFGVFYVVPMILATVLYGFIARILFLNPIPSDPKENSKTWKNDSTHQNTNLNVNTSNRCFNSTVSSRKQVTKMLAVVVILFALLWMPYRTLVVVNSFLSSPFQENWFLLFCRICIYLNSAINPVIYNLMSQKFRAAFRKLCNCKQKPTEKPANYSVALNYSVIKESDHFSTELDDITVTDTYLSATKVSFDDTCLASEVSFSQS
Galactokinase (Homo sapiens), sequence (P51570 whole entry, looked up): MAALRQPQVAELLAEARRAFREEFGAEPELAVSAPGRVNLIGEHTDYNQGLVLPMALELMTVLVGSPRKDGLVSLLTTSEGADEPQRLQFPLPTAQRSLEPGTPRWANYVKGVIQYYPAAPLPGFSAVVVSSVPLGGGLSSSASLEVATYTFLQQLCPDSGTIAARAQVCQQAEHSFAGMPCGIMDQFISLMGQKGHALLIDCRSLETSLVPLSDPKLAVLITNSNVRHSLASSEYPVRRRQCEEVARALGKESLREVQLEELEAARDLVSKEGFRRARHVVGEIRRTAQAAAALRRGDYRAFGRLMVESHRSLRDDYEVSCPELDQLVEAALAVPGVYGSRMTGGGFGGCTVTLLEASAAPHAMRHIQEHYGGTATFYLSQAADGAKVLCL

Regarding `CC(C)[C@H](CO)Nc1nc(Nc2cc(N)cc(Cl)c2)c2ncn(C(C)C)c2n1`, the outcome in [1] and in assay [2] was inactive.
As to `C=CCN1CCc2cc(O)c(O)cc2[C@H](c2ccccc2)C1`, in [3], the Potency result was “inactive”. For the same molecule, the result in [4], in [5] and in assay [6] was inactive.
For `NC(N)=NN=Cc1c(Cl)cccc1Cl`, the Potency result in [7] and in assay [3] was “inactive” in each case. Also, the outcome in assay [4] and in [6] was inactive.
`COc1ccccc1NC(=O)Nc1nc(-c2cccnc2)nc2ccccc12`: the Potency result in assay [7], in [8], in assay [3], in [9] and in assay [10] was “inactive” each time. Also, the molecule was classed as inactive in [5], in [11], in [12], in assay [14] and in [15]. Further, the activation in [13] is 0.25%.
For `CCC(C)(C)C(=O)O[C@@H]1C[C@@H](C)C=C2C=C[C@H](C)[C@H](CC[C@@H]3C[C@@H](O)CC(=O)O3)[C@H]21`, the call in [1] and in [2] was inactive. Besides, the Potency in assay [16] is 49.4 µM (active).
Regarding `NCCNS(=O)(=O)c1cccc2cnccc12`, the Potency result in assay [8], in assay [3], in assay [9] and in [10] was “inactive” in each case. The molecule was called inactive in [5], in assay [11], in assay [12], in assay [14] and in assay [15]. In addition, the activation in assay [13] was -0.5%.
Regarding `CCCCOc1cc(C[C@@H]2CNC(=O)N2)ccc1OC`, the result in assay [17], in assay [18], in assay [4] and in assay [6] was inactive. Moreover, the Potency result in assay [7] and in assay [3] was “inactive” throughout.
With `N[C@H](Cc1ccccc1)C(=O)O`, in assay [19], the Potency result was “inactive”.
Regarding `CC#CCOC(=O)c1c(C)nc2sc3c(c2c1N)CC[C@@H](O)C3`, the Potency result in assay [7] was “inactive”. Moreover, the Potency in [8] is 5.01 µM (active). The call in assay [6] was inactive.
As to `C[C@@H]1CCN=C(N)S1`, the Potency result in assay [7] and in [3] was “inactive” each time.
For `Cc1cccc(/C=C\c2ccccc2)n1`, the Potency in [7] was 2 µM (active). Moreover, the Potency entry in assay [3] is “inactive”.
In the case of `CCCCCCCCCCCCCCCC(=O)N[C@H](CN1CCOCC1)[C@H](O)c1ccccc1`, the Potency result in [19] was “inactive”.
For the molecule `N[C@H](Cc1ccc(Cl)cc1)C(=O)O`, the molecule was called inactive in assay [17] and in assay [18]. In [8], the Potency entry is “inactive”.
Consider `COc1cc([C@@H]2c3cc4c(cc3C(O[C@@H]3O[C@@H]5CO[C@@H](c6cccs6)OC5[C@H](O)[C@H]3O)C3COC(=O)[C@@H]32)OCO4)cc(OC)c1O` (some centres undefined), for which, in assay [19], the Potency entry was “inactive”.
Turning to `Cc1cccc([C@@H]2CN(C)CCc3c2cc(O)c(O)c3Cl)c1`, the Potency entry in assay [3] is “inactive”. In addition, the call in assay [4], in [5] and in assay [6] was inactive.
Take `Fc1cccc(/C=N\N=C/c2cccc(F)c2)c1`: the Potency in [7] is 3.16 µM (active). The Potency entry in assay [8] and in assay [3] was “inactive” throughout. For the same molecule, the call in [6] was inactive.
Regarding `C#C[C@]1(O)CC[C@H]2[C@H]3CCC4=Cc5oncc5C[C@]4(C)[C@@H]3CC[C@]21C`, the Potency in assay [3] is 7.94 µM (active). For the same molecule, the outcome in assay [5] and in assay [6] was inactive.
